Laboratory results as given in PubChem BioAssay AID1159580 (chemical genetic matrix, 2015).
Out of some 5,500 compounds screened, about 2,000 (36%) were called active. Roughly 18% stayed inconclusive and do not appear here. This is one part of the list. Unmarked numbers belong to inactive results. Rule as the data show it: active = normalized growth mostly below about 0.91 (no sharp cut-off); inconclusive = no clear call, values can overlap the other calls; inactive = mostly above about 0.92.

Test: chemical genetic growth profiling, strain panel (AID 1159580);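 also: tested at 20 µM; growth read once vehicle control cultures reached saturation at 30 °C; 1 = growth at the plate median or of vehicle wells; lower values mean less growth of the strain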
Conditions: S. cerevisiae deletion strains, growth OD

Q: What does the source list for `CCc1cc2c(cc1-c1csc(C/C(N)=N\O)n1)C(C)(C)CCC2(C)C`?
A: normalized growth (locus YAR019C, strain CDC15, active compounds read low): 0.985; normalized growth (locus YBL105C, strain PKC1, active compounds read low): 0.974; normalized growth (locus YBR135W, strain CKS1, active compounds read low): 0.969; normalized growth (locus YBR136W, strain MEC1, active compounds read low): 0.981; normalized growth (locus YBR160W, strain CDC28, active compounds read low): 0.986; normalized growth (locus YDL017W, strain CDC7, active compounds read low): 0.978; normalized growth (locus YDL028C, strain MPS1, active compounds read low): 0.985; normalized growth (locus YDL101C, strain DUN1, active compounds read low): 0.979; normalized growth (locus YDL108W, strain KIN28, active compounds read low): 0.968; normalized growth (locus YDL132W, strain cdc53, active compounds read low): 0.965; normalized growth (locus YDL214C, strain PRR2, active compounds read low): 0.757; normalized growth (locus YDR052C, strain DBF4, active compounds read low): 0.974; normalized growth (locus YDR054C, strain cdc34, active compounds read low): 0.97; normalized growth (locus YDR226W, strain ADK1, active compounds read low): 0.976; normalized growth (locus YDR477W, strain SNF1, active compounds read low): 0.75; normalized growth (locus YER123W, strain YCK3, active compounds read low): 0.568 (active); normalized growth (locus YER133W, strain GLC7, active compounds read low): 0.712 (active); normalized growth (locus YFL009W, strain cdc4, active compounds read low): 0.967; normalized growth (locus YFL029C, strain CAK1, active compounds read low): 0.974; normalized growth (locus YFR003C, strain YPI1, active compounds read low): 0.974; normalized growth (locus YFR019W, strain FAB1, active compounds read low): 0.819; normalized growth (locus YFR028C, strain CDC14, active compounds read low): 0.973; normalized growth (locus YGR040W, strain KSS1, active compounds read low): 0.749; normalized growth (locus YGR052W, strain FMP48, active compounds read low): 0.567 (active); normalized growth (locus YGR092W, strain DBF2, active compounds read low): 0.722; normalized growth (locus YHR030C, strain SLT2, active compounds read low): 0.499 (active); normalized growth (locus YHR079C, strain IRE1, active compounds read low): 0.525; normalized growth (locus YHR082C, strain KSP1, active compounds read low): 0.647; normalized growth (locus YHR205W, strain SCH9, active compounds read low): 0.77; normalized growth (locus YIL147C, strain SLN1, active compounds read low): 0.981; normalized growth (locus YJL095W, strain BCK1, active compounds read low): 0.532; normalized growth (locus YJL128C, strain PBS2, active compounds read low): 0.962; normalized growth (locus YJL157C, strain FAR1, active compounds read low): 0.779; normalized growth (locus YJR016C, strain ILV3, active compounds read low): 0.965; normalized growth (locus YJR066W, strain TOR1 (second series), active compounds read low): 0.601 (active); normalized growth (locus YJR066W, strain TOR1, active compounds read low): 0.666; normalized growth (locus YKL048C, strain ELM1, active compounds read low): 0.721 (active); normalized growth (locus YKL067W, strain YNK1, active compounds read low): 0.755; normalized growth (locus YKL101W, strain HSL1, active compounds read low): 0.701 (active); normalized growth (locus YKL193C, strain SDS22, active compounds read low): 0.973; normalized growth (locus YKL203C, strain TOR2, active compounds read low): 0.764; normalized growth (locus YLR113W, strain HOG1, active compounds read low): 0.369 (active); normalized growth (locus YLR133W, strain CKI1, active compounds read low): 0.813; normalized growth (locus YLR403W, strain SFP1, active compounds read low): 0.784; normalized growth (locus YML070W, strain DAK1, active compounds read low): 0.618 (active); normalized growth (locus YMR001C, strain CDC5, active compounds read low): 0.969; normalized growth (locus YMR205C, strain PFK2 (second series), active compounds read low): 0.78; normalized growth (locus YMR277W, strain FCP1, active compounds read low): 0.963; normalized growth (locus YNL006W, strain LST8, active compounds read low): 0.977; normalized growth (locus YNL020C, strain ARK1, active compounds read low): 0.788; normalized growth (locus YNL161W, strain CBK1, active compounds read low): 0.977; normalized growth (locus YNL183C, strain NPR1, active compounds read low): 0.553 (active); normalized growth (locus YNL207W, strain RIO2, active compounds read low): 0.964; normalized growth (locus YNL222W, strain SSU72, active compounds read low): 0.972; normalized growth (locus YNL307C, strain MCK1 (second series), active compounds read low): 0.797; normalized growth (locus YOL078W, strain AVO1, active compounds read low): 0.969; normalized growth (locus YOL136C, strain PFK27, active compounds read low): 0.738; normalized growth (locus YOR061W, strain CKA2, active compounds read low): 0.788; normalized growth (locus YOR119C, strain RIO1, active compounds read low): 0.78; normalized growth (locus YOR231W, strain MKK1, active compounds read low): 0.525 (active); normalized growth (locus YOR329C, strain SCD5, active compounds read low): 0.981; normalized growth (locus YPL031C, strain PHO85, active compounds read low): 0.639 (active); normalized growth (locus YPL153C, strain RAD53, active compounds read low): 0.552 (active); normalized growth (locus YPL204W, strain HRR25, active compounds read low): 0.759; normalized growth (locus YPL209C, strain IPL1, active compounds read low): 0.976; normalized growth (locus YPL256C, strain CLN2, active compounds read low): 0.546 (active); normalized growth (locus YPR025C, strain CCL1, active compounds read low): 0.978; normalized growth (locus YPR106W, strain ISR1, active compounds read low): 0.976; normalized growth (locus YPR111W, strain DBF20, active compounds read low): 0.966; normalized growth (strain NNK1, active compounds read low): 0.947; normalized growth (strain TSCII, active compounds read low): 0.975
